# Measurements reported in the supplement of paper PMC11624193, “Coupling cellular drug-target engagement to downstream pharmacology with CeTEAM” (Nature Communications, 2024).
# Where a name gives a salt, the structure may show the parent alone. Unmarked numbers belong to inactive results.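 How the source made its calls: active = log2 fold change beyond 2 SD from the library mean after excluding viability outliers; inactive = within 2 SD.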
# Target: PARP1 L713F-nLuc biosensor (HCT116) (UniProt P09874)
# Sequence (P09874 whole entry L713F, looked up): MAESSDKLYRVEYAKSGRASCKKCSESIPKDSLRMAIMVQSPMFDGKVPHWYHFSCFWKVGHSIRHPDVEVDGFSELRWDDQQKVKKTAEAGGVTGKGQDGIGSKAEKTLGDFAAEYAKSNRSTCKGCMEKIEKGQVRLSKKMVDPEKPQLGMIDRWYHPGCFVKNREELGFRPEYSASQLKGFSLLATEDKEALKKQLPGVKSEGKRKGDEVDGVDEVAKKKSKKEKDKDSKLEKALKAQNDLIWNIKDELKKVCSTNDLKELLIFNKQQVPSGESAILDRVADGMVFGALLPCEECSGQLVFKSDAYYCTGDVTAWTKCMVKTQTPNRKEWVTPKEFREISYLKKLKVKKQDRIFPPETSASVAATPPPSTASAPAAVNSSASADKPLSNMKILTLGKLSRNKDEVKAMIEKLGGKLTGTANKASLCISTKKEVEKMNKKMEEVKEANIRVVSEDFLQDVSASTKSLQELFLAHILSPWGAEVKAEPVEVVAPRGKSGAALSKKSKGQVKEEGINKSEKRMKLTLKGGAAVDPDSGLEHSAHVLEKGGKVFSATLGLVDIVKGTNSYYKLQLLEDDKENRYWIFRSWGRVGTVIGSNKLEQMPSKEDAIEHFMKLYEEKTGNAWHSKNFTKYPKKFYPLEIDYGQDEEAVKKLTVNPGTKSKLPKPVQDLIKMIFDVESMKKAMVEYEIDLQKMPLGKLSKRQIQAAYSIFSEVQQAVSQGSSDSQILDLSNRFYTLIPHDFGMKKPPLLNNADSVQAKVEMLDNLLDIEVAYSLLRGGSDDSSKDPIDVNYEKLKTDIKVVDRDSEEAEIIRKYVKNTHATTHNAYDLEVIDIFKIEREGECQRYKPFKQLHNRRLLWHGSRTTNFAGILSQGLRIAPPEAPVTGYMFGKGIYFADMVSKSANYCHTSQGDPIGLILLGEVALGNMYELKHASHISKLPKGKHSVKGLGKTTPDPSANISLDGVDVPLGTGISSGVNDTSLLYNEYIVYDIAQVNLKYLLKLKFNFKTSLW
# Test: PARP1 L713F-nLuc/akaLuc ratio relative to DMSO control (biosensor stabilization) (fold change); higher = more PARP1 biosensor stabilization (target engagement / stabilizer), active = hit call of the paper
# Conditions: stock concentration (mM; final µM = stock mM x 1): 10; 24 h
row,Structure (SMILES),PARP1 L713F-nLuc/akaLuc ratio
1,CC(C)n1cnc2c(NCCc3ccc(O)cc3)nc(-c3csc4ccccc34)nc21 [StemRegenin 1 (SR1)],0.788
2,Cn1ncc(Cl)c1-c1cc(C(=O)N[C@H](CN)Cc2ccc(F)c(F)c2)oc1Cl,0.603
3,COc1ccccc1C(=O)Nc1cc2c(cc1N1CCCCC1)n(C)c(=O)n2C,1.25
4,NC(=O)c1ccc[n+]([C@@H]2O[C@H](CO)[C@@H](O)[C@H]2O)c1 [Nicotinamide riboside (chloride)],1.17
5,COc1ccc2c(Oc3ccc4c(C(=O)Nc5ccccc5N)cccc4c3)ccnc2c1 [Chiauranib],0.819
6,O=C(c1cc(Cc2n[nH]c(=O)c3ccccc23)ccc1F)N1CC(CNC2CC2)C1 [Venadaparib],5.9 (active)
7,CC(C)c1c(C(=O)Nc2ccccc2)c(-c2ccccc2)c(-c2ccc(F)cc2)n1CC[C@@H](O)C[C@@H](O)CC(=O)O [Atorvastatin Calcium],0.363
8,CN1C[C@@H](Nc2cnn(C)c(=O)c2Br)C[C@@H](c2ccccc2)C1,0.711
9,COc1ccc(S(=O)(=O)Nc2cccnc2Nc2ccc(O)cc2)cc1,1.28
10,O=C1CCC(N2C(=O)c3ccccc3C2=O)C(=O)N1 (configuration not stated) [Thalidomide],0.757
11,Cc1ccc(C(=O)Nc2ccc(Oc3cc4cnn(C)c4cc3-c3cn[nH]c3)c(F)c2)c(=O)n1-c1ccc(F)cc1,1.52
12,N#CCC1(n2cc(-c3ncnc4[nH]ccc34)cn2)CN(C2CCN(C(=O)c3ccnc(C(F)(F)F)c3F)CC2)C1 [Itacitinib adipate],1.05
13,CC(C)[C@H]1C(=O)N[C@@H](CCCN=C(N)N)C(=O)NCC(=O)N[C@@H](CC(=O)O)C(=O)N[C@H](Cc2ccccc2)C(=O)N1C,0.738
14,N#CCC1CCN(c2nc(Nc3ccc(N4CCC(O)CC4)cc3)c3c(=O)[nH]ncc3n2)CC1 [Gusacitinib],0.883
15,COc1cc2c(Nc3ccc(NC(=O)c4ccccc4)cc3)ncnc2cc1OCCCN1CCOCC1,0.809
16,O=C(CCCCCCC(=O)NO)NO [Suberoyl bis-hydroxamic acid],0.788
17,S=C(NCc1ccc2c(c1)OCO2)N1CCN(c2ncnc3c2oc2ccccc23)CC1 [Amuvatinib (MP-470)],0.659
18,Cc1ccc(Oc2nc3cc(-c4ccc5c(ccn5C)c4)c(Cl)cc3[nH]2)cc1C(=O)O,0.541
19,COc1cc2onc(C)c2cc1NS(=O)(=O)c1cc(Br)ccc1OC,0.95

row,Structure (SMILES),PARP1 L713F-nLuc/akaLuc ratio
1,Cc1cn(-c2cc(NC(=O)c3ccc(C)c(Nc4nccc(-c5cccnc5)n4)c3)cc(C(F)(F)F)c2)cn1 [Nilotinib (AMN-107)],0.959
2,c1cc(-c2cnn3cc(-c4ccc(OCCN5CCCCC5)cc4)cnc23)ccn1 [Dorsomorphin],1.11
3,C[C@H]1CNCCCN1S(=O)(=O)c1cccc2cncc(F)c12 [Ripasudil (K-115) hydrochloride dihydrate],1.12
4,O=C(NO)c1ccc(CN2CCCc3cc(Cl)ccc32)cc1,1.01
5,N=C(NOCC(O)CN1CCCCC1)c1cccnc1 (configuration not stated),0.933
6,O=C(O)CC[C@H](O)C(=O)O [L-2-Hydroxyglutaric acid (disodium)],1.2
7,"O=c1[nH]ccc2c(O)cccc12 [1,5-Isoquinolinediol]",2.7 (active)
8,COc1cc([C@@H]2c3cc4c(cc3[C@@H](O[C@@H]3O[C@@H]5CO[C@@H](C)O[C@H]5[C@H](O)[C@H]3O)[C@H]3COC(=O)[C@H]23)OCO4)cc(OC)c1O [Etoposide],0.601
9,O=C(O)CNC(=O)c1c(O)c2ccccc2n(OCC2CC2)c1=O [Desidustat],0.943
10,C[C@]1(O)C[C@@H](c2nc(-c3ccc4ccc(-c5ccccc5)nc4c3)c3c(N)nccn32)C1 [Linsitinib (OSI-906)],0.715
11,Cc1nc(C(=O)NCC(=O)O)c(O)c2ccc(Oc3ccccc3)cc12 [Roxadustat (FG-4592)],1.63
12,CS(=O)(=O)c1ccc(Oc2cc(F)cc(C#N)c2)c2c1[C@H](O)C(F)(F)C2,1.42
13,CNc1cc(Nc2cccn(-c3ccccn3)c2=O)nn2c(C(=O)N[C@@H]3C[C@@H]3F)cnc12,0.72
14,COc1cc(OC)c2c(=O)[nH]c(-c3cc(C)c(OCCO)c(C)c3)nc2c1 [Apabetalone],1.28
15,CC(C)(Oc1ccc(Cl)cc1)C(=O)Nc1ccc(OCc2ccc(C#N)cc2)cc1 [AMPK activator 4],1.2
16,COc1ccc(C2CC(c3ccccc3)=NN2c2ccc(S(N)(=O)=O)cc2)cc1 (configuration not stated),1.29
17,c1cc(SSc2ccns2)sn1,1.1
18,CCN(CC)C(=S)SSC(=S)N(CC)CC [Disulfiram],0.658
